This is part of a sample that, as a whole, favours compounds with a hit. Of some 83,000 tested, about 20% had one in any assay.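 Results are percent growth after 48 hours of single-concentration exposure. 100 means growth as in untreated cells, lower positive values show inhibition; negative values down to -100 show cell death.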 Values without a mark were called inactive. Calls of active or inactive are those of the source. The calls were made as follows: active = growth percent below 10; inactive = the rest.
How the values were obtained:
Experiment in all cases: NCI-60 one-dose screen, 48 h (100 = growth as untreated, 0 = no growth, -100 = all killed)
Conditions in all cases: 10 µM unless noted
[1] = test system: T-47D breast
[2] = test system: BT-549 breast
[3] = test system: MDA-MB-435 melanoma
[4] = test system: SW-620 colon
[5] = test system: MCF7 breast
[6] = test system: HCT-116 colon
[7] = test system: HCC-2998 colon
[8] = test system: KM12 colon

Row | SMILES | growth [1] | growth [2] | growth [3] | growth [4] | growth [5] | growth [6] | growth [7] | growth [8]
1 | O=C(Nc1ccc(F)cc1)Nc1ccc(Cl)c([N+](=O)[O-])c1 | 6.68% (active) | 42.4% | 21.1% | 19% | 7.97% (active) | 7.12% (active) | 20.2% | 12.4%
2 | COc1cc(-c2nc(SCC(=O)Nc3ccc(C(C)=O)cc3)[nH]c(=O)c2C#N)cc(OC)c1OC | 35.9% | 36.8% | -46.1% (active) | 25.8% | 18.2% | 3.92% (active) | 21% | 16.8%
3 | COCCNC(C(=O)c1ccccc1)c1ccccc1 (stereo not drawn) | 92.1% | 97.6% | 103% | 101% | 95.3% | 99.9% | 107% | 104%
4 | COc1cc2nc(C(=O)N3CCCCC3)cc(Nc3ccccc3)c2cc1OC | 91.2% | 102% | 104% | 107% | 96.5% | 99.9% | 105% | 99.3%
5 | O=C(O)c1cccc2oc(-c3ccccc3O)nc12 | 52.2% | 75.5% | 71.3% | 47.3% | 59.1% | 36.8% | 44.7% | 46%
6 | COc1ccc(SC2c3ccc(O)cc3Oc3nc(N)c(C#N)c(N)c32)cc1 (stereo not drawn) | 85.4% | 30.7% | 87% | 105% | 90.7% | 94.9% | 92.7% | 65.5%
7 | C=C1C(=O)O[C@H]2[C@H]1CC/C(COC(=O)c1ccc(C#N)cc1)=C\CC[C@@]1(C)O[C@@H]21 | -16.2% (active) | 29.7% | 24% | -27.7% (active) | 0.298% (active) | -60.3% (active) | 91.1% | 84.8%
8 | O=C(Nc1ccc(-n2ccc3c(NC(=O)c4ccccc4)ncnc32)cc1)Nc1ccc(Cl)c(Cl)c1 | 33.5% | 33.3% | 5.82% (active) | -2.62% (active) | 0.297% (active) | -82.8% (active) | 32.7% | -8.64% (active)
9 | CCN(CC)CCNc1ccc([N+](=O)[O-])c2sc3cc(Cl)ccc3c(=O)c12 | 103% | 89.9% | 72.8% | 40.2% | 24.6% | 11.8% | 47.3% | 66.6%
10 | COc1ccccc1S(=O)(=O)Nc1ccc2c3c(cc(-c4cnn(C5CC5)c4)nc13)C(=O)N2C | 69.9% | 90% | 52.4% | 68.5% | 29.6% | 60% | 75.4% | 56.3%
11 | Cc1ccc(-c2nc3c(N=Nc4ccc(S(N)(=O)=O)cc4)c(N)nn3c(N)c2C#N)cc1 | 34.1% | 56% | 52.3% | 16.5% | 28.3% | 13.7% | 52.4% | 29.2%
12 | COc1cc(NS(C)(=O)=O)ccc1Cc1c2ccccc2nc2ccccc12 | 33.5% | -13.9% (active) | 51.1% | 26.6% | 28% | 0.0983% (active) | 11.9% | 11.1%
13 | Cc1cn([C@]2(CF)O[C@H](CO)C2C)c(=O)[nH]c1=O (stereo partly drawn) | 119% | 110% | 133% | 98.6% | 120% | 100% | 121% | 110%
14 | CCOC(=O)NNc1nncc2ccccc12 | 94.8% | 113% | 100% | 104% | 105% | 106% | 103% | 101%
15 | CC(C)Cn1cnc2c3ccccc3nc(NCn3nc(-c4cc(Cl)cc(Cl)c4Cl)oc3=S)c21 | 94.4% | 97.5% | 91.4% | 117% | 96.2% | 79.3% | 97.4% | 99.7%
16 | Cc1ccc(=O)n(-c2ccc(Br)cc2F)c1 | 93.7% | 94.5% | 100% | 103% | 92.6% | 105% | 106% | 103%

Row | SMILES | growth [1] | growth [2] | growth [3] | growth [4] | growth [5] | growth [6] | growth [7] | growth [8]
17 | CC(C)NCC(O)COc1ccc(CC(N)=O)cc1 (stereo not drawn) | 98.9% | 96.7% | 107% | 100% | 98.1% | 99.2% | 106% | 106%
18 | CC(=O)Oc1ccc(C(OC(C)=O)OC(C)=O)cc1 | 72.1% | 94.2% | 104% | 112% | 98.5% | 92.8% | 97.2% | 98.6%
19 | CCN(CC)CCNCC(O)Cc1ccc(OC)cc1 (stereo not drawn) | 91.5% | 83.9% | 108% | 103% | 103% | 82.4% | 101% | 106%
20 | O=C(Nc1ccccc1F)Nc1ccccc1Cl | 72.5% | 85.7% | 97.4% | 96.2% | 90.5% | 101% | 99.2% | 83.5%
21 | CC1(C)CC(=O)C2=C(C1)OC1=C(C(=O)CC(C)(C)C1)C2c1ccc(OCc2cn(-c3ccc(F)cc3F)nn2)cc1 | 98.5% | 110% | 92.4% | 118% | 87.2% | 91.9% | 122% | 90.2%
22 | CCN(CC)CC(=O)Nc1c(C)cccc1C | 107% | 97.3% | 104% | 106% | 97% | 96.1% | 114% | 113%
23 | NC(CSC(c1ccccc1)(c1ccccc1)c1ccc(F)cc1)C(=O)O (stereo not drawn) | 30.4% | 28.7% | -47.1% (active) | 30.1% | 11.7% | -7.69% (active) | 4.55% (active) | 5.24% (active)
24 | COc1ccc(C[C@H](N)C(=O)N[C@@H]2[C@@H](CO)OC(n3cnc4c(N(C)C)ncnc43)[C@@H]2O)cc1 (stereo partly drawn) | -8.69% (active) | -72.1% (active) | -85.4% (active) | -67.8% (active) | -7.03% (active) | -84.6% (active) | -94.6% (active) | -85.2% (active)
25 | O=C(Nc1ccc(-n2ccc3c(NC(=O)c4ccccc4)ncnc32)cc1)c1ccc(Cl)c(C(F)(F)F)c1 | 30.4% | 55.1% | 18.2% | -3.54% (active) | 12.5% | -32% (active) | 48.2% | 11.1%
26 | COc1ccc(C(=O)NC(=O)Nc2ccc3c(c2)NC(=O)/C3=C\c2[nH]c(C)c(CCC(=O)O)c2C)c(F)c1 | 21.5% | 11.2% | 53.8% | 38.5% | 45.3% | 28.3% | 46.8% | 15.5%
27 | Cc1c(F)cccc1NC(=O)c1sc2nc3c(cc2c1N)CCCCC3 | 63.6% | 73.6% | 9.59% (active) | 25% | 14.8% | 49.8% | 75.8% | 34.8%
28 | O=C(Nc1ccc(-n2cc(-c3ccncc3)c(-c3ccc(O)c(Cl)c3)n2)cc1)Nc1ccc(Cl)c(C(F)(F)F)c1 | 29.2% | -19.4% (active) | -0.731% (active) | 19.6% | 15% | 6.73% (active) | 22% | 6.77% (active)
29 | CC1=C[S+](c2ccccc2)c2cccc3cc4ccccc4c1c23 (stereo not drawn) | -51.9% (active) | -10.9% (active) | 0.153% (active) | -13.4% (active) | -49.9% (active) | -87.6% (active) | -89.4% (active) | -88% (active)
30 | Cc1cn(-c2nc3c(c(NCc4ccccc4)n2)COCC3)c2cccc(C(N)=O)c12 | 62.7% [0.5 µM] | 89% [0.5 µM] | 63.9% [0.5 µM] | 86.1% [0.5 µM] | 35.5% [0.5 µM] | 11.4% [0.5 µM] | 69.9% [0.5 µM] | 63.2% [0.5 µM]
31 | CC(C)(C)C(=O)/C=c1/[nH]c(=O)/c(=C/c2ccccc2O)s1 | 41.3% | 71.8% | -25.9% (active) | 34% | 28.1% | 21.2% | 77.6% | 29.9%

— PubChem BioAssay (NCI)
